Several values for one entry are separate records, joined by “and”; a condition that tells them apart may be missing. Equal entries are not always repeated. Records with an inconclusive call do not appear. Activity calls are given as the source filed them. Unless noted, calls follow the shape of the dose curve; as a rule, active = well fitted curve in the direction sought with a large enough effect; inconclusive = small, poorly fitted or top-dose-only effect, or another doubt; inactive = no such curve, though single readings can be large; an effect the other way counts as inactive or inconclusive.

Consider 1 compound from PubChem BioAssay (NCATS).

In assay [1] the target is Vitamin D3 receptor (Homo sapiens) (UniProt P11473). Put plainly: qHTS assay for small molecule agonists of vitamin D receptor signaling (AID 588543; calls by dose curve;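 also: 0% = DMSO basal and 100% = reference agonist control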). An outline of the steps:
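qHTS in agonist mode: compound titrations stimulate a VDR-driven β-lactamase reporter in HEK293T cells over 16 h at 37 °C. Response normalized to 50 nM 1α,25-dihydroxyvitamin D3 = 100%, DMSO = 0%; Hill fitting gives EC50 and maximal response.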

Assay [2] is described as follows: qHTS assay for small molecule agonists of retinoid X receptor alpha signaling (AID 588544; calls by dose curve;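 as to activation: 0% = DMSO basal wells and 100% = reference agonist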). Conditions: HEK293T RXRa-UAS-bla, beta-lactamase reporter, 18 h; 530 nm emission.
Assay [3] deals with Retinoic acid receptor RXR-alpha (Homo sapiens) (UniProt P19793). The assay is described as above.
Chain of Retinoic acid receptor RXR-alpha (Homo sapiens) (P19793 whole entry, looked up): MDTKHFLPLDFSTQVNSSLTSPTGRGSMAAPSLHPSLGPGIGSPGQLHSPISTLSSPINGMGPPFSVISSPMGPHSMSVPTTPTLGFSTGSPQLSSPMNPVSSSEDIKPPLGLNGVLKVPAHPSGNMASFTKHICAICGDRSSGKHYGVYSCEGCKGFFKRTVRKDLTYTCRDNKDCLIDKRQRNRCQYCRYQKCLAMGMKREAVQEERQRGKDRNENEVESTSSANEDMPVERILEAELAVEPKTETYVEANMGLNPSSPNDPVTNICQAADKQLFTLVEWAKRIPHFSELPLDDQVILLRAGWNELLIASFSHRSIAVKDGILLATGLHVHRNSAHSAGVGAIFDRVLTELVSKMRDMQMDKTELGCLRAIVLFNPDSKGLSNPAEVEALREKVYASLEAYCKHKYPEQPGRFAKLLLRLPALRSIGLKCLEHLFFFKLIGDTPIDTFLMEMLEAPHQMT
In assay [4] the target is Thyroid hormone receptor beta (Homo sapiens) (UniProt P10828). Put plainly: qHTS assay for small molecule agonists of thyroid hormone receptor beta signaling (AID 588545; calls by dose curve;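 also: 0% = DMSO only and 100% = 10 nM T3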). An outline of the steps:
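Compounds were tested as agonists in TR-UAS-bla-GripTite HEK 293 cells. After 18 hrs at 37 C, CCF4 substrate was added and fluorescence read after 2 hrs at room temperature.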

Assay [5] in a line: qHTS assay for small molecule antagonists of retinoid X receptor alpha signaling (AID 588546).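 Also: cells stimulated with 9-cis-retinoic acid as agonist; % is scaled to controls: 0 for no effect and ±100 for the full control effect.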 The note with it: HEK293T RXRa-UAS-bla, beta-lactamase ratio, antagonist mode; measured here: W530 green channel, cytotoxicity proxy. The essentials: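 Beta-lactamase reporter inhibition, read as CCF4 fluorescence ratio (ex 405, em 460/530 nm) after 2 h at RT. HEK293T UAS-bla cells, 2500/well, were stimulated with 9-cis-RA at 500 or 100 nM final alongside test compound for 18 h at 37 C.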

In assay [6] the target is Thyroid hormone receptor beta (Homo sapiens) (UniProt P10828). Put plainly: qHTS assay for small molecule antagonists of thyroid hormone receptor beta signaling (AID 588547; active = well fitted inhibition curve with a large enough effect in the signal ratio, with a control signal flat, not every such curve was filed as active; the % refers to the signal ratio;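 also: cells stimulated with 0.4 nM T3 agonist during compound exposure; series mostly up to about 77 µM; % is scaled to controls: 0 for no effect and ±100 for the full control effect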). Conditions: TR-UAS-bla HEK293, beta-lactamase ratio, antagonist mode, 18 h. An outline of the steps: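 TR-UAS-bla GripTite HEK293 cells in 2% charcoal/dextran FBS medium were preincubated 4 h at 37 C, given compound (0.59 nM to 92 uM) plus 0.4 nM T3 (final) for 18 h, then CCF4 for 2 h at RT; Hill fit gave IC50.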
Chain of Thyroid hormone receptor beta (Homo sapiens) (P10828 whole entry, looked up): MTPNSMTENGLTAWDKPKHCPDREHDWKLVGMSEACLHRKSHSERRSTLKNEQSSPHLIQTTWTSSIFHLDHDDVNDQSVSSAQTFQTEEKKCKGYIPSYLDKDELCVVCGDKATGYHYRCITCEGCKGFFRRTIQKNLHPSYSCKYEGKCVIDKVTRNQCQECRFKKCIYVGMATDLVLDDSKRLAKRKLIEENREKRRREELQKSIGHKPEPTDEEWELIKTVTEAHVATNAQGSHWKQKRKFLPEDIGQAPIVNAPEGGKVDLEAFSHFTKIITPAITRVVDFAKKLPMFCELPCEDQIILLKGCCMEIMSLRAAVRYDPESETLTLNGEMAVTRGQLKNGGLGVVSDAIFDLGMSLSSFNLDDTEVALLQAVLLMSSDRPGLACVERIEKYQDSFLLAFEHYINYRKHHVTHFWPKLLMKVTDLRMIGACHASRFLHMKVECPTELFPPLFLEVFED

Assay [7] is described as follows: qHTS assay for small molecule agonists of the antioxidant response element (ARE) signaling pathway (AID 651741; active = well fitted activation curve with a large enough effect in the signal ratio; the % refers to the signal ratio; also: % of control where 0% means no effect). The essentials:
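Compounds in DMSO are pinned onto HepG2 ARE-bla cells (2,000/well) that were preincubated 5 h; plates stay 16 h at 37 C, then beta-lactamase activity is detected with LiveBLAzer B/G substrate by fluorescence.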

Assay [8] can be described thus: qHTS assay for small molecule activators of the p53 signaling pathway (AID 651743; active = well fitted activation curve with a large enough effect in the signal ratio, not every such curve was filed as active; the % refers to the signal ratio; also: series mostly up to about 92 µM; % of control where 0% means no effect). The note with it: HCT-116 p53RE-bla, beta-lactamase FRET ratio, 16 h; activation: stronger effect = higher value. An outline of the steps: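 Cell-based beta-lactamase reporter (p53 response elements, HCT-116 background). After a 5-hour preincubation, cells received compound for 16 hours at 37 C; substrate development ran 2 hours at room temperature.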

Assay [9] in a line: qHTS assay for small molecule activators of the nuclear factor-kappa B (NF-kB) signaling pathway (AID 651749; active = well fitted activation curve with a large enough effect in the signal ratio; the % refers to the signal ratio; also: series mostly up to about 77 µM; % of control where 0% means no effect). The note with it: NF-kB-bla ME-180 cells, beta-lactamase FRET ratio, 16 h; activation: stronger effect = higher value. The essentials:
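Screening used 2,000 ME-180 reporter cells per well exposed to pinned compound (23 nL) or DMSO; after 16 hr at 37C, beta-lactamase expression under NF-kB control was assessed through FRET.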

Assay [10] is described as follows: qHTS assay for small molecule disruptors of the mitochondrial membrane potential - 5 hr assay (AID 651755; calls by dose curve; also: % is scaled to controls: 0 for no effect and ±100 for the full control effect; nearly all actives have a fitted effect of over 40% in size). An outline of the steps: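 HepG2 cells, attached overnight at 37C, were exposed to compound or DMSO for 5 hr at 37C, 5% CO2. Mito-MPS dye was then added for 30 min, and fluorescence read at 490/535 nm (monomers) and 540/590 nm (aggregates).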
Assay [11] concerns the target Tumor necrosis factor (Homo sapiens) (UniProt P01375). Put plainly: qHTS assay to identify small molecules that stimulate Tumor Necrosis Factor-alpha (TNF-alpha) secretion (AID 651757; active = well fitted curve in the direction sought with a large enough effect in the signal ratio; the % refers to the signal ratio; also: 0% is about no effect). An outline of the steps: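 Read-out is HTRF, a TR-FRET sandwich of cryptate- and XL665-labeled anti-TNF-alpha antibodies detecting cytokine secreted by THP-1 cells. Cells had been incubated with test compounds at 37 C for 17 hrs beforehand.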

Assay [12] can be described thus: qHTS assay for environmental chemicals that activate the Aryl hydrocarbon Receptor (AhR) signaling pathway (AID 651777). Also: % of control where 0% means no effect; nearly all actives have a fitted effect of over 15% in size. The note with it: 1A2-DRE human hepatoma cells, luciferase, 24 h; activation: stronger effect = higher value. An outline of the steps: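 Quantitative HTS in stably transfected human liver-derived cells whose luciferase gene sits downstream of the CYP1A2 promoter and dioxin response element. After 24 hr exposure at 37 C, One-Glo luminescence was measured.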

Assay [13] concerns the target Peroxisome proliferator-activated receptor alpha (Homo sapiens) (UniProt Q07869). Put plainly: qHTS assay for small molecule agonists of the peroxisome proliferator-activated receptor alpha (PPARalpha) signaling pathway (AID 651778). Also: % of control where 0% means no effect. Conditions: PathHunter PPARalpha complementation, chemiluminescence, 6 h; stronger effect = higher value. An outline of the steps:
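Cells plated at 2,000/well and held overnight at 37 C, 5% CO2, then compound added by pin tool for 6 hr; after PathHunter detection reagent and 60 min at room temperature, chemiluminescence from enzyme complementation was read.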

Assay [14] is described as follows: qHTS assay for small molecule agonists of the antioxidant response element (ARE) signaling pathway measured by Nrf2-dependant transcriptional activity (AID 720636; active = well fitted curve in the direction sought with a large enough effect in the repeat runs; an effect the other way counts as inactive or inconclusive; also: % of control where 0% means no effect). An outline of the steps:
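Quantitative HTS format in HepG2 cells stably expressing an ARE-luciferase reporter; 16 hr compound treatment at 37 C, luciferase signal detected with ONE-Glo.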

The nature of assay [15]: qHTS assay for small molecule antagonists of the retinoid-related orphan receptor gamma (ROR-gamma) signaling pathway - cell viability counter screen (AID 720652; active = well fitted curve in the direction sought with a large enough effect in the repeat runs; an effect the other way counts as inactive or inconclusive;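 also: series mostly up to about 92 µM; compound exposure lasted 16 hr before ATP read; % is scaled to controls: 0 for no effect and ±100 for the full control effect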). The essentials: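 Luminescence from CellTiter-Glo after 30 min at room temperature reported cellular ATP as the cytotoxicity measure. Cells were the CHO reporter line with doxycycline-induced ROR-gamma expression, exposed to compound for 16 hr at 37 C.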

The nature of assay [16]: qHTS assay for small molecule agonists of the antioxidant response element (ARE) signaling pathway measured by Nrf2-dependant transcriptional activity - cell viability counter screen (AID 720653; active = well fitted curve in the direction sought with a large enough effect in the repeat runs; an effect the other way counts as inactive or inconclusive; also: % is scaled to controls: 0 for no effect and ±100 for the full control effect). The note with it: ARE-bla HepG2 viability, CellTiter-Glo ATP luminescence, 16 h; stronger effect = lower value. The essentials:
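ARE-bla HepG2 cells (2,000/well) rested 5 hrs at 37C/5% CO2, then exposed to compounds in DMSO for 16 hrs. Viability was read in the same wells as intracellular ATP by luminescence, 30 min at room temperature after reagent addition.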

Assay [17] in a line: qHTS assay for cell viability of HEK293 cells (AID 743288). Also: % is scaled to controls: 0 for no effect and ±100 for the full control effect; nearly all actives have a fitted effect of over 50% in size. The note with it: ATP luminescence (CellTiter-Glo), 18 h; max response: stronger effect = lower value. The essentials:
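The Tox21 protocol used parental HEK293 cells treated for 18 h at 37 C with compounds delivered by pintool; ATP-coupled luminescence after 30 min at room temperature gave viability.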

The nature of assay [18]: qHTS assay for cell viability of the p53RE-bla HCT-116 cell line (AID 743292). Also: % is scaled to controls: 0 for no effect and ±100 for the full control effect; nearly all actives have a fitted effect of over 55% in size. An outline of the steps:
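Viability of compound-treated p53RE-bla HCT-116 cells is taken from ATP-dependent luciferase luminescence. Treatment lasts 16 h at 37 C after a 5 h settling period; detection follows 30 min at room temperature.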

For assay [19], the target named is Rap guanine nucleotide exchange factor 3 (Homo sapiens) (UniProt O95398). Put plainly: Confirmatory qHTS for antagonist of cAMP-regulated guanine nucleotide exchange factor 3 (EPAC1) (AID 1645880).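 Also: plate controls were DMSO only for no effect and full effect of the ATA control for full effect; nearly all actives have a fitted effect of over 55% in size.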 An outline of the steps:
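Nucleotide exchange uses 100 nM EPAC1, 250 nM RAP1B-BODIPY-GDP and 50 uM GDP, with compounds in a concentration-titration series. After 5 min at room temperature, fluorescence (480 nm ex/540 nm em) is read every 5 min for 30 min. Data are normalized to control ATA and DMSO.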

The target is the same in assay [20]. Description: Confirmatory qHTS for agonist of cAMP-regulated guanine nucleotide exchange factor 3 (EPAC1) (AID 1645881).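 Also: EPAC1 catalysed release of BODIPY-GDP from Rap1B seen as fluorescence loss; 100% = effect of cAMP agonist control; nearly all actives have a fitted effect of over 75% in size.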
The target of assay [21] is Rap guanine nucleotide exchange factor 4 (Homo sapiens) (UniProt Q8WZA2). Description: Confirmatory qHTS for agonist of cAMP-regulated guanine nucleotide exchange factor 4 (EPAC2) (AID 1645884).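 Also: nucleotide exchange releases bodipy-GDP from Rap1 and this lowers its fluorescence; % is scaled to controls: 0 for no effect and ±100 for the full control effect; nearly all actives have a fitted effect of over 65% in size.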
Chain of Rap guanine nucleotide exchange factor 4 (Homo sapiens) (Q8WZA2 whole entry, looked up): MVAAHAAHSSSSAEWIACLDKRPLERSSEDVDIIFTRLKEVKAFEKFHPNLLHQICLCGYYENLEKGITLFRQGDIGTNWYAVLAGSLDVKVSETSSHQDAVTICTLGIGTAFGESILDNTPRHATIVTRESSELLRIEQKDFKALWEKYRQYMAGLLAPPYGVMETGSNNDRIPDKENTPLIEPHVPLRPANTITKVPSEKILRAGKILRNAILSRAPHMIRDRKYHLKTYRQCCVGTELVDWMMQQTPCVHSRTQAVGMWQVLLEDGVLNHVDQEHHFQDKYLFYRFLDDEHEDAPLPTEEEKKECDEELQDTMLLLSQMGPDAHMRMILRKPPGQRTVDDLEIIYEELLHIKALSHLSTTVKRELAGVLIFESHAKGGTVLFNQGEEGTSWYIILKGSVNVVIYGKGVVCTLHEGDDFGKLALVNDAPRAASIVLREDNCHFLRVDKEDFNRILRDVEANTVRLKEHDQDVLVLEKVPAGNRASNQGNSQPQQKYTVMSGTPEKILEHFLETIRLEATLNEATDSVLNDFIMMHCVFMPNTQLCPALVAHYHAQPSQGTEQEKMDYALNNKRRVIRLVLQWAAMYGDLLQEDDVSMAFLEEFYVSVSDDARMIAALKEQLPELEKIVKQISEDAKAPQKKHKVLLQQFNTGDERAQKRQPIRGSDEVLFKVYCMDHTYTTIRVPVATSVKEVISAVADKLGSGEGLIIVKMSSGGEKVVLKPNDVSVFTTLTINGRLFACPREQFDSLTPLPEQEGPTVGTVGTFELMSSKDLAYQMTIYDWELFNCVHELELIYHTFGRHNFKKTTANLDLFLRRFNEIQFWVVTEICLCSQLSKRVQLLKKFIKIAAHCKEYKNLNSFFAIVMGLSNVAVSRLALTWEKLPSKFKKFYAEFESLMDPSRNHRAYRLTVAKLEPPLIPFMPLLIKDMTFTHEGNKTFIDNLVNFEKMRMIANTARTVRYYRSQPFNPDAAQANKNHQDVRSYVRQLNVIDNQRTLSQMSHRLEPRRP
For assay [22], the target named is Nuclear receptor subfamily 1 group I member 2 (Rattus norvegicus) (UniProt Q9R1A7). Put plainly: qHTS assay for small molecule activators of the rat pregnane X receptor (rPXR) signaling pathway (AID 651751; call rule not given here; also: 0% is about no effect). The note with it: rPXR reporter cells, luciferase (One-Glo), 24 h.
Chain of Nuclear receptor subfamily 1 group I member 2 (Rattus norvegicus) (Q9R1A7 whole entry, looked up): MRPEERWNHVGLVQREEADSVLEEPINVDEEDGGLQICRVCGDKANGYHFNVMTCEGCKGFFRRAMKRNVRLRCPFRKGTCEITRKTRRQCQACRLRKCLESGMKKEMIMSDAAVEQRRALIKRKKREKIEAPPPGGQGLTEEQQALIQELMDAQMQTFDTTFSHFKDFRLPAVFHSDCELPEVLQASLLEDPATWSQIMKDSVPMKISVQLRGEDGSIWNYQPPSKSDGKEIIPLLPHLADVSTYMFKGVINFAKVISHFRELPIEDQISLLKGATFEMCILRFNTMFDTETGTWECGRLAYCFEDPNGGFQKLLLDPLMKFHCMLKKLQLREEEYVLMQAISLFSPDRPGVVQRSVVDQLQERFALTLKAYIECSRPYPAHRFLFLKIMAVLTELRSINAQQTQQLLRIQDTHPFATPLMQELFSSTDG
Assay [23] in a line: qHTS assay for small molecule activators of the human pregnane X receptor (PXR) signaling pathway (AID 720659; call rule not given here; also: 0% is about no effect).

Chain of Peroxisome proliferator-activated receptor alpha (Homo sapiens) (Q07869 whole entry, looked up): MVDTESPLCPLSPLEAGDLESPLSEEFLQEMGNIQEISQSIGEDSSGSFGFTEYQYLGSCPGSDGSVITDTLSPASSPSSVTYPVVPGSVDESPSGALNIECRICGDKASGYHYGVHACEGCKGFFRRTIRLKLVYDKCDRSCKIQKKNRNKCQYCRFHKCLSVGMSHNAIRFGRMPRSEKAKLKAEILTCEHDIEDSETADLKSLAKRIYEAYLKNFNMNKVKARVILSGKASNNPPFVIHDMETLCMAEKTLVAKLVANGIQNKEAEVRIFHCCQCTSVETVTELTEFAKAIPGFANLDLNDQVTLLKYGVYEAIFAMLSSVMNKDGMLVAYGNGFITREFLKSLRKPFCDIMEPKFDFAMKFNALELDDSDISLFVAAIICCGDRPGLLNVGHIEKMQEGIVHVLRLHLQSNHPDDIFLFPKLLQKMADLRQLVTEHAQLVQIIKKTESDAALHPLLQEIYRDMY
Chain of Vitamin D3 receptor (Homo sapiens) (P11473 whole entry, looked up): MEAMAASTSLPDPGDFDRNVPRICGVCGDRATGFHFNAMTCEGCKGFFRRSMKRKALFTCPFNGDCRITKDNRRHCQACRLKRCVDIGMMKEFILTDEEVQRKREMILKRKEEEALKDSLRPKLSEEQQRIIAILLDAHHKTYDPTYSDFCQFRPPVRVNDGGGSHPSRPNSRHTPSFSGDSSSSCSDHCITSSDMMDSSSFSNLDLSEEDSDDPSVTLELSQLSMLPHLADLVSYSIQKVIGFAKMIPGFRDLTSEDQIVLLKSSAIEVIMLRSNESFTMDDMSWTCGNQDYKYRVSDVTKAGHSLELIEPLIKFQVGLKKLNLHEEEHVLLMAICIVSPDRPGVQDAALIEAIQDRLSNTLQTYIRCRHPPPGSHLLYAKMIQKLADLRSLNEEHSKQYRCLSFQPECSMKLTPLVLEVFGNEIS
Chain of Rap guanine nucleotide exchange factor 3 (Homo sapiens) (O95398 whole entry, looked up): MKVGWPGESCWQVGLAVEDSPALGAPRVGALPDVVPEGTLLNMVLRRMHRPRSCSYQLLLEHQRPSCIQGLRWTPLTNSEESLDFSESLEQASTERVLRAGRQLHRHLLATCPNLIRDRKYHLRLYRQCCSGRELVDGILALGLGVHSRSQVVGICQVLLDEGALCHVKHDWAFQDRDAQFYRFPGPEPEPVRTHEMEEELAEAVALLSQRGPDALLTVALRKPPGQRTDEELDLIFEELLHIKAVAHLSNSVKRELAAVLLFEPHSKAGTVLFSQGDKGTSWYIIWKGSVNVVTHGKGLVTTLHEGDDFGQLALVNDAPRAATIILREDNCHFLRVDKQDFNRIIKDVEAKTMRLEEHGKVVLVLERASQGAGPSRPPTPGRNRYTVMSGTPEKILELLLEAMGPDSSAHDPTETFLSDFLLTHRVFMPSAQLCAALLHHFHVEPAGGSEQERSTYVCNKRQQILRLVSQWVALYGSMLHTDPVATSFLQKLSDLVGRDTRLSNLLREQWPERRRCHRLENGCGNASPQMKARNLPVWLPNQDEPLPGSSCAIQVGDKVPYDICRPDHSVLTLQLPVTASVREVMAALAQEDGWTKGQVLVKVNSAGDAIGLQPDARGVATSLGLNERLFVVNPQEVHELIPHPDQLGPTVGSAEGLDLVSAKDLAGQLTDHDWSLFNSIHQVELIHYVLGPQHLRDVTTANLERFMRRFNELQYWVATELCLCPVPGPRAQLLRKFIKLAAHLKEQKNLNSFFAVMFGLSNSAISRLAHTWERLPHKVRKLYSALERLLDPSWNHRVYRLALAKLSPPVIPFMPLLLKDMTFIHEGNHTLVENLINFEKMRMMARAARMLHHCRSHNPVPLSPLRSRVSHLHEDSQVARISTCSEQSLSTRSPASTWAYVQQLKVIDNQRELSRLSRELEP
Chain of Tumor necrosis factor (Homo sapiens) (P01375 whole entry, looked up): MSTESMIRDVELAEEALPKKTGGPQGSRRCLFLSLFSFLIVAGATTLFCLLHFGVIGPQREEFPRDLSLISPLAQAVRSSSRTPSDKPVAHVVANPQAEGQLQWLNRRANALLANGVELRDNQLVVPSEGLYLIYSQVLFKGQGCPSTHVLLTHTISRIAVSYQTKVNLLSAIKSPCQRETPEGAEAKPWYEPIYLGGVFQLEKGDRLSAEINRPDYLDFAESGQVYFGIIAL

As for `CCCCOC(=O)c1ccccc1C(=O)OCCCC`, the outcome in assay [1], in assay [4], in [11], in assay [14] and in assay [23] was inactive. Further, the max response in assay [2] was -8.82% and -0.286%; in assay [5] it was -3.09%; in [13], -1.47% (inactive) and -0.868% (inactive); in assay [16], -12.7% (inactive) and 12.7% (inactive); in assay [17], -1.27% (inactive) and -9.6% (inactive); in [22], 4.96% (inactive) and 5.3% (inactive). Moreover, the Potency entry in assay [3], in assay [7], in assay [10], in assay [15], in assay [18] and in assay [19] was “inactive” in each case. The Potency result in [20] and in assay [21] was “inactive” each time. For the same compound, in assay [6], the activity change % (negative = inhibition) is 17.1% (inactive) and -3.92% (inactive). For the same compound, the activation in [8] was -2.51% (inactive) and -0.006% (inactive); in assay [9] it was -1.75% (inactive) and -1.98% (inactive); in assay [12] it was -0.984% (inactive) and 1.91% (inactive).
